Source: PubChem
In the library only some 1.3% were active in any assay of this set; here they are far more common.
Rin1 Abl inh: inhibitors of human Rin1-Abl protein interaction; AID 588664; inhibition, % at 7.35 µM; actives 0.4% (n = 360,000); P00519+Q13671; TR-FRET Rin1/Abl binding, biochemical; in the data active = inhibition above about 5%, passing the limit was not always enough
IDE act: activators of human insulin-degrading enzyme in cells. P14735. HEK cells, FAbeta-B cleavage, fluorescence polarization; 0% vehicle, 100% cell-free pure enzyme wells. activation, % at 5.96 µM. actives 0.073% (n = 340,000);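 active = activation above the mean of all tested compounds plus 3 SD, set per screening campaign, cut at about 17% in these data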
E coli Lon inh: inhibitors of E. coli Lon protease | P0A9M0 | purified E. coli Lon protease, fluorescence polarization | inhibition, % at 7.94 µM | actives 0.42% (n = 360,000); in the data active = inhibition above about 13%, passing the limit was not always enough;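 also: 0% = enzyme with probe and DMSO and 100% = no enzyme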
IDE cell inh: cellular human IDE inhibition; P14735; HEK cells, FAbetaB cleavage, fluorescence polarization; inhibition, % at 5.59 µM; actives 0.41% (n = 320,000); AID 434962;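 active = percent inhibition above the average of all tested compounds plus 3 SD, set per screening campaign, cut at about 16% in these data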;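 also: IDE supplied by intact live HEK cells; FP after avidin binding of uncleaved biotin substrate so inhibition keeps polarization high; 0% = DMSO wells and 100% = 60 µM reference IDE inhibitor Ii1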
PKA-R2B activ: activators of human PKA-R2B complex. P22694+P31323. PKA-R2B holoenzyme dissociation, Cy5-IP20 fluorescence polarization; R2B truncated from residue 108, S112A mutant; 0% DMSO only, 100% 113 µM cGMP. activation, % at 11.4 µM. actives 0.079% (n = 340,000). AID 504700;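 active = activation above a cutoff set at the mean over all compounds plus 3 SD, cut at about 18% in these data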;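 also: higher means more holoenzyme dissociation and a rise in polarization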
PKA-R1A activ: activates the PKA-R1A holoenzyme complex; P00514+P68181; actives 0.083% (n = 340,000); activation, % at 11.4 µM; PKA-R1A dissociation, Cy5-IP20 fluorescence polarization; scaled: DMSO 0%, 113 µM cGMP 100%; AID 504707;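 active = percent activation above the mean of all tested compounds plus 3 SD, cut at about 19% in these data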;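 also: higher means more PKAc released from R1A so a rise in polarization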
Rin1-Abl confirm: confirmation of inhibitors of human Rin1-Abl interaction; shares compounds with Rin1 Abl inh; TR-FRET Rin1-Abl binding, purified proteins; inhibition, % at 7.35 µM; actives 49% (n = 1,300); AID 602124
GFP quench: quenches GFP fluorescence, counter-screen for Rin1-Abl inhibitors | shares compounds with Rin1 Abl inh | actives 8.5% (n = 1,300) | inhibitors/quenchers counterscreen | AID 602125 | inhibition, % at 6.75 µM;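 also: ABL1-eGFP fusion protein alone without its partner RIN1-SBP; 0% = protein with vehicle and 100% = wells lacking protein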
GFP quench DR: counter-screen for Rin1-Abl inhibitors: GFP quenchers, dose response; IC50, µM; shares compounds with Rin1 Abl inh; 230 tested, under 10 active; GFP fluorescence interference/quenching counterscreen; call rule not given here;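 also: ABL1-eGFP fusion protein alone without its RIN1 binding partner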
* = called active by the depositor; . = no result given; ! = not active in a repeat. Rule as the data show it, unless noted: active = inhibition above about 6.5%; inactive = the rest.

SMILES	Rin1 Abl inh	IDE act	E coli Lon inh	IDE cell inh	PKA-R2B activ	PKA-R1A activ	Rin1-Abl confirm	GFP quench	others
c1ccc2c(C[C@@H]3CNCCN3CC3CCCCC3)cccc2c1	3.1	4.0	-6.2	1.8	-1.3	-2.7	.	.
O=C(NNC(=O)c1ccccc1-n1cccc1)c1cccnc1	-1.0	.	-1.6	.	-2.6	-1.2	.	.
Cc1ccsc1C(=O)NNC(=O)c1ccc(NS(=O)(=O)c2cccs2)cc1	10.0*	1.2	6.1	0.6	5.5	0.1	-1.2	-0.6
CC(C)(C)n1ncc2c(=O)n(Cc3cccc(Cl)c3)cnc21	7.6*	-1.8	5.8	9.6	-10.0	-3.5	-0.8	-0.9
Cc1ccc(C(C)NC(=O)C23CC4CC(CC(C4)C2)C3)cc1 (stereo unspecified)	6.0*	3.4	2.0	-2.1	-12.3	-3.8	-0.3	-1.4
Oc1ccc(CN2CCCCC2)c2cccnc12	1.8	0.9	1.6	0.6	-17.9	-4.7	.	.
Cc1cccc(NS(=O)(=O)c2c(C)nc3scc(C)n3c2=O)c1	1.6	8.5	-11.5	1.1	-5.6	-6.3	.	.
C[C@H](CO)N1C[C@H](C)[C@@H](CN(C)C(=O)Nc2ccc(C(F)(F)F)cc2)Oc2ccc(NC(=O)C3CC3)cc2C1=O	1.1	-2.2	9.8	-4.1	1.7	-3.4	.	.
CCN(C(=O)COC(=O)CCCOc1ccc(Cl)cc1C)c1c(N)n(Cc2ccccc2)c(=O)[nH]c1=O	2.5	0.9	-13.5	.	-2.8	9.8	.	.
CCCn1c(N)c(C(=O)COC(=O)CNC(=O)c2ccc(C)c(C)c2)c(=O)n(C)c1=O	9.4*	-1.2	-6.6	-3.8	5.2	7.3	0.5	-4.3
OCC1OC(n2cnc3c(NCc4ccccc4O)ncnc32)C(O)C1O (stereo unspecified)	20.5*	-1.2	3.1	.	-10.8	4.5	16.8*	-0.7	GFP quench DR=>67.5
CC(C)c1nc2oc3c(NCCO)ncnc3c2c2c1COC(C)(C)C2	7.7*	-1.2	1.2	-0.3	5.5	14.8	7.7*	0.7
CCNCc1ccc(OCc2ccccc2F)c(OC)c1	1.3	0.3	-2.3	4.0	-7.5	3.5	.	.
CN1CCc2cccc3c2[C@H]1Cc1ccc(O)c(O)c1-3	15.8*!	-21.3	2.5	2.1	-3.9	5.1	10.8*	10.8*
Cc1nn(-c2ccccc2)c(C)c1C(=O)OCC(=O)N(C)c1ccccc1	9.0*	-1.4	-5.1	-0.1	-3.5	-6.2	2.3	-0.5
CC12CCC(=O)N1C(C(=O)Nc1nnc(SCc3ccccc3F)s1)CS2 (stereo unspecified)	32.3*	-0.8	-3.3	8.7	5.2	-2.9	51.6*	-1.2	GFP quench DR=>67.6
CCn1c2ccccc2c2cc(CN3CCN(S(C)(=O)=O)CC3)ccc21	6.1*	2.0	-14.5	4.4	8.6	-1.7	-2.5	-1.9
CCOc1cc(C2C(C#N)=C(N)OC3=C2C(=O)CC(C)(C)C3)cc([N+](=O)[O-])c1O (stereo unspecified)	-1.5	5.0	-2.1	-3.1	0.3	-13.2	.	.
COC(=O)COc1cccc(NC(=O)COc2ccccc2)c1	7.5*	4.9	6.1	3.7	3.2	-18.2	-0.9	-0.5
O=C(CN1C(=O)C2C3C=CC(C3)C2C1=O)NCc1ccccc1 (stereo unspecified)	1.6	4.3	3.6	9.4	-9.4	2.1	.	.
Cc1cccc(N2CC(C(=O)Nc3ccc(S(=O)(=O)N4CCCCC4)cc3)CC2=O)c1C (stereo unspecified)	13.2*	3.0	-7.2	4.9	-3.1	-4.8	13.0*	0.2
CCOC(=O)N1CCN(S(=O)(=O)c2ccc(OC)c(Cl)c2Cl)CC1	-1.5	0.7	1.6	6.2	-2.0	-8.6	.	.
Cc1ccccc1N1CC(C(=O)Nc2ccc(S(=O)(=O)N3CCCCC3)cc2)CC1=O (stereo unspecified)	7.7*	4.0	0.3	0.3	2.7	-8.5	7.5*	-1.7
COc1cc(CNCc2ccccc2)c(Br)cc1OC1CCCC1	8.8*	-0.3	2.2	1.2	-1.0	-2.6	5.3	-1.0
O=C(Nc1c(-c2ccc3c(c2)OCO3)[nH][nH]c1=O)c1ccccc1	23.5*	.	4.7	.	.	.	9.0*	0.0
SMILES	Rin1 Abl inh	IDE act	E coli Lon inh	IDE cell inh	PKA-R2B activ	PKA-R1A activ	Rin1-Abl confirm	GFP quench	others
COc1cccc(C(=O)OCC(=O)NCCCc2ccccc2)c1	-1.6	-6.8	5.5	-6.4	-0.2	3.3	.	.
Oc1ccc(CN2CCc3ccccc3C2)c2cccnc12	27.8*	5.9	4.2	-4.9	4.8	1.2	7.6*	0.7
CC(=O)Nc1ccc(OS(=O)(=O)c2ccc(Cl)cc2)cc1	0.8	-1.1	1.2	2.8	2.4	10.0	.	.
O=C(NCCNc1ccc([N+](=O)[O-])cc1)c1ccccc1Br	1.0	3.0	-4.5	-2.2	-11.7	-2.5	.	.
CCOc1ncccc1C(=O)OC(C)C(=O)Nc1ccc(Cl)cn1 (stereo unspecified)	8.2*	-6.4	0.2	.	1.4	5.4	-1.9	0.6
CCOC(=O)c1ccc(C(=O)NNC(=O)C2CC=CCC2)cc1 (stereo unspecified)	-2.2	.	0.8	4.9	.	.	.	.
Cc1ccc(S(=O)(=O)N2CN(Cc3ccco3)c3nc4ccccc4nc32)cc1	-3.6	1.3	2.8	2.4	-2.9	4.2	.	.
CC1=C(C(N)=O)C(c2ccccc2)n2nc(-c3cccs3)nc2N1 (stereo unspecified)	-0.1	8.2	2.7	-2.0	-9.9	-2.3	.	.
c1ccc(CNc2nc(NCCc3ccncc3)c3sccc3n2)cc1	20.1*	.	6.1	.	.	.	10.5*	0.2
COc1ccc(/C=N/NC(=O)Cn2c(Cc3ccc(OC)c(OC)c3)nc3ccccc32)cc1	13.8*	-1.2	12.4	2.0	-9.0	-7.9	19.4*	-1.9	GFP quench DR=>67.5
NC(=O)C1CCN(C(=O)c2cnn(-c3ccccc3)c2NC(=O)c2cccc(F)c2)CC1	23.0*	2.0	4.7	2.0	6.1	8.2	1.3	1.1
Cc1nn(CC(=O)Nc2ccc(C(=O)N3CCCCC3)cc2)c(=O)c2ccccc12	11.9*	3.0	-6.2	-0.2	1.8	-0.2	13.3*	-0.1
O=C(N/N=C/c1ccc(O)c(O)c1)N/N=C/c1ccc(O)c(O)c1	49.1*	3.4	-3.0	.	5.3	14.4	62.6*	11.7*
CC(CCN1C(Nc2ccccc2)=NC[C@@H]1C)c1ccccc1 (stereo partly specified)	-0.8	-0.1	-3.7	3.1	1.3	-0.8	.	.
